From PubChem BioAssay (Tox21) come the findings set out here.

Each structure is given as a SMILES string. Unmarked numbers belong to inactive results. Inconclusive results are not listed. Activity calls are given as the source filed them. Unless noted, calls follow the shape of the full dose curve.

The nature of experiment [1]: Nuclear factor erythroid 2-related factor 2/antioxidant responsive element (Nrf2/ARE) small molecule agonists: qHTS cell viability counter screen in human keratinocytes (AID 1919968; active = well fitted curve in the direction sought with a large enough effect in the repeat runs; an effect the other way counts as inactive or inconclusive; also: nearly all actives have a fitted effect of over 55% in size; also: potency is read from the fitted curve at half-maximal effect). In a few lines:
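KeratinoSens HaCaT cells, 1,500/well, preincubated 5 h, then exposed to compounds in DMSO for 23 h at 37 C/5% CO2. Viability read as CellTiter-Fluor fluorescence after 1 h, in the same wells as the ARE-luciferase read.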
(In general: In qHTS, concentration-response curves come from the screen itself.)

The nature of experiment [2]: Nuclear factor erythroid 2-related factor 2/antioxidant responsive element (Nrf2/ARE) small molecule agonists: luciferase reporter gene qHTS assay in human keratinocytes (AID 1919969). Also: nearly all actives have a fitted effect of over 35% in size. Also: potency is read from the fitted curve at half-maximal effect.
Experiment [3] concerns the target Gonadotropin-releasing hormone receptor (Homo sapiens) (UniProt P30968). The experiment in a line: Human gonadotropin-releasing hormone receptor (GnRHR) small molecule agonists, calcium flux assay in GnRHR-HEK293 cells (AID 1920063). Also: nearly all actives have a fitted effect of over 35% in size. In a few lines: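 HEK293 cells stably expressing human GnRHR were dye-loaded for 1 h at 37 C. Compound was added in agonist mode and fluorescence (Ex/Em 480/540) recorded kinetically for 3 min. Fifteen concentrations, triplicates.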

The target in experiment [4] is KiSS-1 receptor (Homo sapiens) (UniProt Q969F8). The experiment in a line: Human kisspeptin (KISS1R) small molecule agonists, calcium flux assay in KISS1R-HEK293 cells (AID 1920064; active = well fitted curve in the direction sought with a large enough effect in the repeat runs; an effect the other way counts as inactive or inconclusive). The method, boiled down:
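HEK293 cells stably expressing human KISS1R were loaded with calcium dye for 1 h at 37 C, then given compound; fluorescence (Ex/Em 480/540) was read kinetically for 3 min. Fifteen concentrations, triplicate.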
On the technique in general: A change in cytosolic calcium serves as a functional read-out for many receptors and channels.

Experiment [5] can be described thus: G protein-coupled receptor (GPCR) small molecule agonists, calcium flux assay: HEK293 wild type cell line counter screen (AID 1920065). The method, boiled down:
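Wild-type HEK293 cells plated 18 h, loaded with calcium dye 1 h at 37 C, then compounds added in agonist mode (ATP as positive control). Kinetic fluorescence Ex/Em 480/540 recorded 3 min at 1 sec intervals; 15 concentrations, triplicate.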

A short description of experiment [6]: p53 small molecule agonists, cell-based qHTS assay with human liver microsomes: qHTS cell viability counter screen (AID 1963579). Also: nearly all actives have a fitted effect of over 45% in size. In a few lines:
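Cytotoxicity counter screen: p53RE-bla, 4,000 cells/well; 5 h settle, 37 C/5% CO2; cpd + HLM 0.5 mg/mL + NADPH 0.5 mg/mL (final); 16 h, 37 C; CellTiter-Glo, 30 min RT, luminescence.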

A short description of experiment [7]: p53 small molecule agonists, cell-based qHTS assay with rat liver microsomes: qHTS cell viability counter screen (AID 1963580). Also: nearly all actives have a fitted effect of over 45% in size. The method, boiled down:
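HCT-116 p53RE-bla, 4,000 cells/well, 5 h pre-incubation; cpd + rat liver microsomes 0.5 mg/mL + NADPH 0.5 mg/mL (final); 16 h, 37 C; CellTiter-Glo, 30 min RT; luminescence.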

Experiment [8] in a line: p53 small molecule agonists, cell-based qHTS assay: qHTS cell viability counter screen (AID 1963581). Also: nearly all actives have a fitted effect of over 45% in size. Also: potency is read from the fitted curve at half-maximal effect. In a few lines:
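p53RE-bla HCT-116 cells, compounds added 5 h after plating and incubated 16 h at 37 C. Cytotoxicity measured in the same wells as intracellular ATP by CellTiter-Glo luminescence after 30 min at room temperature.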

Experiment [9] can be described thus: p53 small molecule agonists, cell-based qHTS assay (AID 1963582; active = well fitted activation curve with a large enough effect in the signal ratio in the repeat runs, not every such curve was filed as active; the % refers to the signal ratio). In a few lines:
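p53RE-bla reporter cells, compounds added in DMSO after 5 h plating, incubated 16 h at 37 C. Beta-lactamase read via 2 h room-temperature LiveBLAzer B/G FRET substrate, fluorescence intensity.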

The target of experiment [10] is 5-hydroxytryptamine receptor 2A (Homo sapiens) (UniProt P28223). The experiment in a line: 5-hydroxytryptamine receptor 2A (HTR2A) small molecule antagonists, cell-based qHTS assay (AID 1963586). Also: nearly all actives have a fitted effect of over 45% in size. In a few lines:
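Antagonist-mode intracellular calcium assay: DOI (4 nM) added after 5 min compound pre-incubation at room temperature to dye-loaded HTR2A-CHO cells. Fluorescence followed for 3 min, sampled every second.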

For experiment [11] the target is unchanged. The experiment in a line: 5-hydroxytryptamine receptor 2A (HTR2A) small molecule agonists, cell-based qHTS assay (AID 1963587). Also: nearly all actives have a fitted effect of over 30% in size. In a few lines:
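Kinetic calcium-flux fluorescence (2 min, 1 sec intervals) after compound addition in agonist mode. HTR2A-CHO cells were cultured 18 h, then dye-loaded 1 h at 37 C.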

Experiment [12] deals with Muscarinic acetylcholine receptor M1 (Homo sapiens) (UniProt P11229). Kind of experiment: Cholinergic receptor muscarinic 1 (CHRM1) small molecule antagonists, cell-based qHTS assay (AID 1963588). Also: nearly all actives have a fitted effect of over 40% in size. In a few lines: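 CHRM1-CHO calcium-flux assay, antagonist mode. Cells were seeded 18 h, dye-loaded 1 h at 37 C and given compound for 5 min at RT, then acetylcholine was added at 50nM. FDSS fluorescence was read 3 min; 15 concentrations, three runs.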

The target is the same in experiment [13]. Kind of experiment: Cholinergic receptor muscarinic 1 (CHRM1) small molecule agonists, cell-based qHTS assay (AID 1963589). Also: nearly all actives have a fitted effect of over 35% in size. In a few lines: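 CHO cells stably expressing human CHRM1 were loaded with calcium dye for 1 h at 37 C, then compound was added in agonist mode. Intracellular calcium fluorescence was followed kinetically at 1 s intervals. Fifteen concentrations were tested in three independent runs.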

Experiment [14] is described as follows: cAMP Responsive Elements (CRE) small molecule agonists, cell-based qHTS assay (AID 1963590). The method, boiled down: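 CRE-bla HEK 293T cells, 2,000/well in DMEM with 10% dialyzed FBS and 25 mM HEPES, pre-incubated 18 h at 37 C, then exposed to compound 3 h at 37 C. Beta-lactamase reporter read with LiveBLAzer B/G FRET substrate after 2 h at room temperature.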

Experiment [15] can be described thus: cAMP Responsive Elements (CRE) small molecule antagonists, cell-based qHTS assay (AID 1963591; active = well fitted inhibition curve with a large enough effect in the signal ratio in the repeat runs, not every such curve was filed as active; the % refers to the signal ratio). The method, boiled down: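 CRE-bla HEK293T cells plated 18 h, then given compound plus NKH477 at 0.25 uM final for 3 h at 37C. Beta-lactamase reporter read with LiveBLAzer B/G FRET substrate after 2 h at room temperature.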
Experiment [16] has as its target Beta-2 adrenergic receptor (Homo sapiens) (UniProt P07550). The experiment in a line: Adrenergic beta2 receptor (ADRB2) small molecule antagonists, cell-based qHTS assay (AID 1963592). Also: series mostly up to about 92 µM; nearly all actives have a fitted effect of over 50% in size. In a few lines:
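Cells (CHO, stable ADRB2 overexpression) incubated 18-20hr at 37C; compounds added from DMSO; agonist mix (1nM isoproterenol, 100uM IBMX, 25uM Ro-20-1724) added; 0.5hr RT; d2-cAMP and anti-cAMP-cryptate added; 1hr RT; 665/615 nm read.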

Experiment [17] has the same target. The experiment in a line: Adrenergic beta2 receptor (ADRB2) small molecule agonists, cell-based qHTS assay (AID 1963593).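 Also: CHO cells stably overexpressing human ADRB2.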 In a few lines: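 CHO cells stably over-expressing ADRB2 were plated overnight at 37C, then dosed with compounds plus a stimulation mix containing 100uM IBMX and 25uM Ro-20-1724 for 0.5hr at room temperature. cAMP was measured by HTRF competition, 1hr.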

The target of experiment [18] is D(2) dopamine receptor (Homo sapiens) (UniProt P14416). Kind of experiment: Dopamine D2 receptor (DRD2) small molecule antagonists, cell-based qHTS assay (AID 1963595; active = well fitted inhibition curve with a large enough effect in the signal ratio in the repeat runs, with a control signal flat; the % refers to the signal ratio). The method, boiled down: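 In this cell-based antagonist screen, compounds act for 10 min at room temperature before a 30 min challenge with 12 nM quinpirole and 200 nM NKH477. cAMP is quantified by HTRF competition in DRD2-HEK293 cells containing 0.1 mM Ro20-1724.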

Experiment [19] is described as follows: p53 small molecule agonists, cell-based qHTS assay with rat liver microsomes (AID 1963578). The method, boiled down: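 Cells carrying a p53 response element–beta-lactamase reporter were plated and rested 5 h, then dosed with compound in DMSO plus rat liver microsomes and NADPH, each at 0.5 mg/mL final. After 16 h at 37 C, LiveBLAzer substrate was added for 2 h.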

In experiment [20] the target is D(2) dopamine receptor (Homo sapiens) (UniProt P14416). The experiment in a line: Dopamine D2 receptor (DRD2) small molecule agonists, cell-based qHTS assay (AID 1963594). Also: nearly all actives have a fitted effect of over 35% in size. In a few lines:
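cAMP accumulation in DRD2-HEK293 cells measured by HTRF after 1 h detection; compounds added 10 min before NKH477 (200nM […]) forskolin-analogue stimulation, 30 min at room temperature, with Ro20-1724 present at 0.1 mM final.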

5-hydroxytryptamine receptor 2A (Homo sapiens), sequence (P28223 whole entry, looked up): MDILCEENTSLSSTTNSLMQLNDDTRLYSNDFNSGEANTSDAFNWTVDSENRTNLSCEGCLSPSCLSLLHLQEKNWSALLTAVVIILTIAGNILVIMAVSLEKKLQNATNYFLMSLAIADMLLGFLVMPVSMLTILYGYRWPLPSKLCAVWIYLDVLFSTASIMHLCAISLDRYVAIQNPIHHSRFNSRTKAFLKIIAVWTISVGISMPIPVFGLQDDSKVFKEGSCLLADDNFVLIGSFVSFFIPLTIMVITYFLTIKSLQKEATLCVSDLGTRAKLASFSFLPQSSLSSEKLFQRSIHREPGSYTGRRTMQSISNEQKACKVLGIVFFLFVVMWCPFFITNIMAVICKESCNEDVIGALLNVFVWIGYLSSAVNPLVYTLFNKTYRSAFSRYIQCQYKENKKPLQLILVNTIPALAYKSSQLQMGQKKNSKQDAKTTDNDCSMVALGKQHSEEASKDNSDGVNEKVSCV
KiSS-1 receptor (Homo sapiens), sequence (Q969F8 whole entry, looked up): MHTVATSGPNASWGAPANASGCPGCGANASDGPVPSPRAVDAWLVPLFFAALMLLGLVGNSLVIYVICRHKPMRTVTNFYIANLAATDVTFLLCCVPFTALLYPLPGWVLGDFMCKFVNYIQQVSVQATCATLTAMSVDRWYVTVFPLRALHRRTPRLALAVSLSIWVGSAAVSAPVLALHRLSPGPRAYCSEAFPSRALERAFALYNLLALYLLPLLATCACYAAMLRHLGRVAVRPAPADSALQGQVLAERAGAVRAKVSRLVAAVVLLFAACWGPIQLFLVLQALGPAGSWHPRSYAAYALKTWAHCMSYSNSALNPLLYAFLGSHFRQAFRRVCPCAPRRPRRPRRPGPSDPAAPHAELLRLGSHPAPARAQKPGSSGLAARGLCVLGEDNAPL
D(2) dopamine receptor (Homo sapiens), sequence (P14416 whole entry, looked up): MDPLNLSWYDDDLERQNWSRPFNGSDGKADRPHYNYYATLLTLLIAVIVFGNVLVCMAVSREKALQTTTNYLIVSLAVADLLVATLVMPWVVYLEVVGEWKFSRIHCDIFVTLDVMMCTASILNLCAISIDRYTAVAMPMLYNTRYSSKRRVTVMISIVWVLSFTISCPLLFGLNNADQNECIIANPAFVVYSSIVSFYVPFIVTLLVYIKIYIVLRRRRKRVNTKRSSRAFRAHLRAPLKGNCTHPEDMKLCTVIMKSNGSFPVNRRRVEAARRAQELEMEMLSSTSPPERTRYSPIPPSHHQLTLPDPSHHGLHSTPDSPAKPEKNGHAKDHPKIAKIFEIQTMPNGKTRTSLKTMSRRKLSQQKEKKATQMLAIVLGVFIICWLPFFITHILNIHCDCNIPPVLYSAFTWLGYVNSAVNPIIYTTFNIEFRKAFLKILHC
Gonadotropin-releasing hormone receptor (Homo sapiens), sequence (P30968 whole entry, looked up): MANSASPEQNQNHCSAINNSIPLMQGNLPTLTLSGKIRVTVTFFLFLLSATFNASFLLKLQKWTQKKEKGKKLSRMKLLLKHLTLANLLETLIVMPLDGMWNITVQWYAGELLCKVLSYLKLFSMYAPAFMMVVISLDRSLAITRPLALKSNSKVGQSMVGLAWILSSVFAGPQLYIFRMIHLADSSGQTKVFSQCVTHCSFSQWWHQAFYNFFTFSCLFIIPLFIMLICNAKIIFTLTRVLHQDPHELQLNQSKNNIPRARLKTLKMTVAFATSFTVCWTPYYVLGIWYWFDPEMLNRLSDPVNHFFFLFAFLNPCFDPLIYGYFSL
Beta-2 adrenergic receptor (Homo sapiens), sequence (P07550 whole entry, looked up): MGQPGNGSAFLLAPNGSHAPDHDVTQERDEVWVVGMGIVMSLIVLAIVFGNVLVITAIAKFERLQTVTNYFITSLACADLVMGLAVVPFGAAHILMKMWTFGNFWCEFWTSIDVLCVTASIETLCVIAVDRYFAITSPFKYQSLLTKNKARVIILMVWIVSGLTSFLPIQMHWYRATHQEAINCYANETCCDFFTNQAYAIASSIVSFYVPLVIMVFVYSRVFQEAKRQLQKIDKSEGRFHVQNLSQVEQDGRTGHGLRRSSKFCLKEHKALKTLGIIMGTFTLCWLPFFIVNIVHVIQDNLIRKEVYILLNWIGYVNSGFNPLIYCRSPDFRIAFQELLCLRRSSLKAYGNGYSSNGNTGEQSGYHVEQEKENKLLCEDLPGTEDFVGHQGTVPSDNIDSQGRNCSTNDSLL
Muscarinic acetylcholine receptor M1 (Homo sapiens), sequence (P11229 whole entry, looked up): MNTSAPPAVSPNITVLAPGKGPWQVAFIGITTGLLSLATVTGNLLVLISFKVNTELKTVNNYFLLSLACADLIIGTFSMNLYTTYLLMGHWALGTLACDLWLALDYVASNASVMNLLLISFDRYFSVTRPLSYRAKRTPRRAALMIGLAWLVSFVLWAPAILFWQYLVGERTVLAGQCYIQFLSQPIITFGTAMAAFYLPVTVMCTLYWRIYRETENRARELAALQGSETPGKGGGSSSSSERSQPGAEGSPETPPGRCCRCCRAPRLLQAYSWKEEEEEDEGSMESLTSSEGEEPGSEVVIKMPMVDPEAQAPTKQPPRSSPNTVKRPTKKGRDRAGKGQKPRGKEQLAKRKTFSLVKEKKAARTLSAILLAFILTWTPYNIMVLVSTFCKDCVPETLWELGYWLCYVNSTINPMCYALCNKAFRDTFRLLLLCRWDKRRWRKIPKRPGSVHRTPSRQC

For `NC(=O)Nc1ccccc1`, the Potency entry in [1], in experiment [2], in experiment [3], in experiment [4], in experiment [5] and in [6] was “inactive” in each case. Also, the Potency result in experiment [7], in experiment [8], in experiment [9], in [10], in experiment [11] and in experiment [12] was “inactive” throughout. In addition, the Potency entry in [13], in experiment [14], in [15], in experiment [16], in [17] and in experiment [18] was “inactive” in each case.
On to `Clc1ccc(C(c2ccccc2Cl)C(Cl)Cl)cc1` (stereo unspecified), for which the Potency in experiment [1] is 61.1 µM (active); in experiment [8] it was 40.8 µM (active). In addition, the Potency entry in experiment [2], in [3], in [4], in experiment [5], in experiment [19] and in [7] was “inactive” throughout. The Potency result in experiment [9], in experiment [15], in experiment [16], in experiment [17] and in experiment [20] was “inactive” each time.
Take `c1ccc2cnccc2c1`: the Potency entry in experiment [1], in [2], in experiment [3], in [4], in experiment [5] and in experiment [19] was “inactive” in each case. Moreover, the Potency result in experiment [7], in [8], in [9], in experiment [10], in [12] and in experiment [13] was “inactive” each time. For the same molecule, the Potency result in experiment [14], in experiment [15], in experiment [16], in experiment [20] and in experiment [18] was “inactive” in each case.
Regarding `c1ccc(CNc2ncnc3c2ncn3C2CCCCO2)cc1` (stereo unspecified), the Potency entry in experiment [1], in [3], in experiment [4], in experiment [5], in experiment [6] and in experiment [7] was “inactive” throughout. For the same molecule, the Potency result in [8], in experiment [9], in [10], in [11], in [12] and in experiment [13] was “inactive” each time. The Potency entry in [14], in [15], in experiment [16] and in experiment [18] was “inactive” each time. In experiment [2], the Potency was 1.72 µM (active).
`CCOC(=O)NCCC[Si](OCC)(OCC)OCC`: the Potency result in experiment [1], in experiment [2], in experiment [3], in experiment [4], in experiment [5] and in experiment [19] was “inactive” each time. The Potency result in [8], in experiment [9], in experiment [10], in [11], in experiment [12] and in [13] was “inactive” in each case. For the same molecule, the Potency result in [14], in experiment [15], in [16], in [17], in experiment [20] and in experiment [18] was “inactive” in each case.
`C=CC(=O)OCCCCCCCC`: the Potency entry in experiment [1], in experiment [2], in experiment [3], in [4], in experiment [5] and in experiment [6] was “inactive” throughout. Further, the Potency entry in experiment [7], in experiment [8], in experiment [9], in experiment [10], in experiment [11] and in [12] was “inactive” each time. The Potency entry in [13], in [14], in experiment [16] and in [18] was “inactive” throughout.
Regarding `COc1c2ccoc2cc2oc(=O)ccc12`, the Potency result in experiment [1], in experiment [2], in experiment [3], in [4], in experiment [5] and in experiment [6] was “inactive” each time. In addition, the Potency entry in experiment [7], in experiment [9], in experiment [10], in experiment [11], in experiment [12] and in [13] was “inactive” each time. In addition, the Potency result in experiment [14], in experiment [15], in experiment [16], in experiment [17] and in [18] was “inactive” throughout.
